# Measured values from PubChem BioAssay (NCATS).
# Inconclusive results are not listed. Calls of active or inactive are those of the source. Calls come from the whole dose curve; as a rule, active = well fitted cell-killing curve with a large enough effect; inconclusive = small, poorly fitted or top-dose-only effect; inactive = no such curve, though single readings can be large or run the other way.
# Experiment: qHTS of pediatric cancer cell lines to identify multiple opportunities for drug repurposing: Confirmatory screen for BT-37 cells (AID 1347117); note: nearly all actives have a fitted effect of over 55% in size
# Details: BT-37 pediatric cancer cells, viability; series mostly up to 45.9 µM; activity change, negative = cytotoxic: at the top concentration
# Excerpt: Drug repurposing or repositioning has been offered as a strategy for drug development in oncology programs. This approach has special potential for childhood cancers and other rare or orphan diseases, where the expected return on new drug development has been a disincentive to pharmaceuticals.
# In this project we exploit the poly-pharmacology of drugs to discover new indications via phenotypic screening of a panel of 19 well-characterized cell lines derived from solid tumors seen in children and adolescents. The goal is to identify approved drugs with previously unrecognized anticancer properties that has the potential to reveal new mechanisms and biological processes involved in carcinogenesis or drug resistance. We employed a titration-based paradigm (quantitative high-throughput screening or qHTS), where all compounds were tested at multiple concentrations for their effect on cell viability. Concentration-response curves (CRCs) were derived directly from the primary screen, and both potency and efficacy values were used to identify compounds with robust bioactivity profiles. We screened the NIH Chemical Genomics Center (NCGC) Pharmaceutical Collection (NPC) and Mechanism Interrogation Plate (MIPE) small molecule collections of approved and investigational compounds against these cell lines; and measured metabolically active cells after 48 hours of compound treatment as a proxy for cell viability.
# Assay Submitter: Nathalia J. Martinez, National Center for Advancing Translational Sciences, National Institutes of Health, Rockville, MD, USA; email: natalia.martinez@nih.gov
# [1] Shen, M et al. Quantitative high-throughput phenotypic screening of pediatric cancer cell lines identifies multiple opportunities for drug repurposing. Oncotarget 2017 Dec 19;9(4):4758-4772. PMID 29435139.
# The cells were obtained from University of North Carolina (UNC), Pediatric Preclinical Testing Program (PPT), and Coriell Institute (CI).
# qHTS cell viability assay:
# Cells were assayed in growth media at a density of 500-1,000 cells/well. Five microliters of cells were dispensed into 1,536-well, white, solid-bottom, TC-treated plates (Greiner Bio One) using a multidrop dispenser and incubated at 37 degrees C, 5% CO2, under a humidified atmosphere for 5 hours. Twenty-three nanoliters of compounds and controls (neutral control DMSO or positive control bortezomib at final concentration of 2.3 µM) were subsequently transferred by Kalypsys pintool. For primary screens, the MIPE collection was tested at 11-point dilutions (final concentrations range from 0.78 nM to 46 µM) and the NPC collection at 8-point dilutions (final concentrations range from 0.59 nM to 46 µM). Compounds tested in follow-up screens were assayed at 11-point dilutions. Cells were incubated for 48 hours, followed by addition of 3 µL of CellTiter-Glo (Promega). After a 15 min incubation at room temperature, samples were analyzed for luminescence intensity using a ViewLux High-throughput CCD imager equipped with clear filters.
# Potency is the fitted concentration of half-maximal effect.
SMILES,Potency,"activity change, negative = cytotoxic"
O=C1c2c(O)ccc(O)c2C(=O)c2c(NCCNCCO)ccc(NCCNCCO)c21,261 nM (active),
CCCCc1oc2ccccc2c1C(=O)c1cc(I)c(OCCN(CC)CC)c(I)c1,50100 nM (active),
CCC1(c2ccccc2)C(=O)NCNC1=O,,-0.438% (inactive)
CC(C)NCC(O)c1ccc(O)c(O)c1 (stereo not drawn),5220 nM (active),
COc1cc2c(c(OC)c1OC)-c1ccc(OC)c(=O)cc1[C@@H](NC(C)=O)CC2,56.2 nM (active),
CN1CCN(CCCN2c3ccccc3Sc3ccc(Cl)cc32)CC1,16500 nM (active),
CC(C)Cc1ccc(C(C)C(=O)O)cc1 (stereo not drawn),,0.481% (inactive)
NC12CC3CC(CC(C3)C1)C2,,0.962% (inactive)
NC(=O)NO,,-8.76% (inactive)
COC(=O)Nc1nc2ccc(C(=O)c3cccs3)cc2[nH]1,329 nM (active),
O=C(Nc1ccc([N+](=O)[O-])cc1Cl)c1cc(Cl)ccc1O,1440 nM (active),
CC(COc1ccccc1)N(CCCl)Cc1ccccc1 (stereo not drawn),18500 nM (active),
CC[C@@]1(O)C(=O)OCc2c1cc1n(c2=O)Cc2cc3c(CN(C)C)c(O)ccc3nc2-1,117 nM (active),
